# This is part of a sample that, as a whole, favours compounds with a hit. Of some 79,000 tested, about 15% had one in any assay. Unmarked numbers belong to inactive results. Activity calls are given as the source filed them. No stated cut-off is given here; in the data, active means growth inhibition above about 70%; inactive means the rest.
# Experiments:
# [1] = NCI Yeast Anticancer Drug Screen. Data for the rad52 strain (AID 147);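 further: 0% = growth of vehicle-treated control cultures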; settings: S. cerevisiae rad52 mutant growth inhibition, stronger effect = higher value
# Summary of the method: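 Measured: yeast growth inhibition. System: strain with a defined DNA damage repair alteration. Reference: vehicle-treated control cultures.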
# [2] = NCI Yeast Anticancer Drug Screen. Data for the wt1 strain (AID 149);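 further: 0% = growth of vehicle-treated wt1 cultures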; settings: S. cerevisiae wt1 strain (SPY 50644) growth inhibition, stronger effect = higher value
# Summary of the method: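 Each compound is tested on wt1 yeast and the loss of growth versus vehicle gives the inhibition value.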
# [3] = NCI Yeast Anticancer Drug Screen. Data for the rad50EPP+ strain (AID 151);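 further: 0% = growth of vehicle-treated control cultures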; settings: S. cerevisiae rad50 mutant strain, stronger effect = higher value
# Summary of the method: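 One strain with a rad50 alteration (rad50EPP+) was compound-treated, its growth then compared to that of vehicle controls.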
# [4] = NCI Yeast Anticancer Drug Screen. Data for the mgt1 strain (AID 153); settings: S. cerevisiae mgt1 mutant growth inhibition, stronger effect = higher value
# Summary of the method: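 After exposure of the mgt1 yeast mutant to compound, growth was measured and reported as inhibition compared with vehicle controls.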
# [5] = NCI Yeast Anticancer Drug Screen. Data for the rad50 strain (AID 155);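 further: 0% = growth of vehicle-only cultures of the same strain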; settings: S. cerevisiae rad50 strain growth inhibition, stronger effect = higher value
# Summary of the method: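 Vehicle-treated cultures provide the reference for the growth inhibition reported for compound-exposed, repair-deficient yeast.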
# [6] = NCI Yeast Anticancer Drug Screen. Data for the mec2-1 strain (AID 157); settings: S. cerevisiae mec2-1 strain, stronger effect = higher value
# Summary of the method: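 Test agents were screened against the mec2-1 yeast strain, with defined DNA repair or cell cycle alteration. Growth was scored as inhibition against vehicle-only controls.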
# [7] = NCI Yeast Anticancer Drug Screen. Data for the rad14 strain (AID 159);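 further: 0% = growth of vehicle-treated control cultures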; settings: S. cerevisiae rad14 strain growth inhibition, stronger effect = higher value
# Summary of the method: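 Inhibition of growth is reported for a repair-deficient yeast mutant following compound treatment, calculated relative to cultures that received vehicle.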
# [8] = NCI Yeast Anticancer Drug Screen. Data for the sgs1 mgt1 strain (AID 161);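 further: 0% = growth of cultures given vehicle only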; settings: S. cerevisiae sgs1 mgt1 strain, stronger effect = higher value
# Summary of the method: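 Read-out: growth inhibition vs vehicle controls. Cells: mutant yeast strain deficient in DNA damage repair.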
# [9] = NCI Yeast Anticancer Drug Screen. Data for the CLN2oe strain (AID 163);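 further: 0% = growth of vehicle-only control cultures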; settings: S. cerevisiae CLN2oe strain, stronger effect = higher value
# Summary of the method: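 Here, growth inhibition in a cell-cycle-altered yeast strain after compound exposure was quantified against vehicle control growth.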
# [10] = NCI Yeast Anticancer Drug Screen. Data for the cln2 rad14 strain (AID 165);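 further: 0% = growth equal to vehicle treated cultures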; settings: S. cerevisiae cln2 rad14 strain, stronger effect = higher value
# Summary of the method: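 Growth of compound-exposed yeast (cln2 rad14 genotype) measured and expressed as inhibition relative to vehicle.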
# [11] = NCI Yeast Anticancer Drug Screen. Data for the bub3 strain (AID 167); settings: S. cerevisiae bub3 mutant strain, stronger effect = higher value
# Summary of the method: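 Mutant yeast screening strain plus compound; vehicle-treated cultures serve as the 0% inhibition reference.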
# [12] = NCI Yeast Anticancer Drug Screen. Data for the wt2 strain (AID 169); settings: S. cerevisiae wt2 strain growth inhibition, stronger effect = higher value
# Summary of the method: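 Genetically defined yeast strains from a DNA-repair/cell-cycle panel were used. Compound-exposed yeast growth was measured, and the inhibition was calculated relative to vehicle treatment.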
# [13] = NCI Yeast Anticancer Drug Screen. Data for the mlh1 strain (AID 171);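 further: 0% = growth of vehicle-treated control cultures of the same strain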; settings: S. cerevisiae mlh1 strain growth inhibition, stronger effect = higher value
# Summary of the method: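 Here the genetically defined yeast mutant is grown with each compound, and the extent to which its growth falls below that of vehicle-exposed cells is reported.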
# [14] = NCI Yeast Anticancer Drug Screen. Data for the sgs1 strain (AID 173);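 further: 0% = growth of vehicle-only control cultures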; settings: S. cerevisiae sgs1 mutant, stronger effect = higher value
# Summary of the method: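 Relative growth inhibition, referenced to vehicle, was determined in a yeast strain with a defined alteration affecting DNA damage repair or cell cycle control after compound exposure.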
# [15] = NCI Yeast Anticancer Drug Screen. Data for the mlh1 rad18 strain (AID 175); settings: S. cerevisiae mlh1 rad18 strain growth inhibition, stronger effect = higher value
# Summary of the method: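 In this whole-cell yeast screen, a strain with altered DNA damage repair is challenged with compound, and its growth is measured against matched vehicle-treated controls.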
# [16] = NCI Yeast Anticancer Drug Screen. Data for the rad18 strain (AID 177); settings: S. cerevisiae rad18 mutant growth inhibition, stronger effect = higher value
# Summary of the method: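 Screen uses a yeast strain with a defined lesion in DNA damage repair; compound effect is read as loss of growth compared to untreated vehicle cultures.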
# [17] = at 5.0 µM (retest, dose inferred, filed as 0.5)
# [18] = at 50.0 µM (retest, dose inferred, filed as 5.0)
smiles,measurement,setting,value
ClCCn1c(CCl)nc2ccc(Cl)cc21,growth inhibition,[1]; at 1.2 µM,-34%
same,growth inhibition,[1]; at 3.7 µM,-41%
same,growth inhibition,[1]; at 11.0 µM,-8%
same,growth inhibition,[1]; at 33.0 µM,69%
same,growth inhibition,[1]; at 100.0 µM,98% (active)
same,growth inhibition,[2]; at 1.2 µM,-52%
same,growth inhibition,[2]; at 3.7 µM,-61%
same,growth inhibition,[2]; at 11.0 µM,-53%
same,growth inhibition,[2]; at 33.0 µM,52%
same,growth inhibition,[2]; at 100.0 µM,97% (active)
same,growth inhibition,[3]; at 1.2 µM,-12%
same,growth inhibition,[3]; at 3.7 µM,6%
same,growth inhibition,[3]; at 11.0 µM,9%
same,growth inhibition,[3]; at 33.0 µM,48%
same,growth inhibition,[3]; at 100.0 µM,91% (active)
same,growth inhibition,[4]; at 1.2 µM,-29%
same,growth inhibition,[4]; at 3.7 µM,-32%
same,growth inhibition,[4]; at 11.0 µM,-16%
same,growth inhibition,[4]; at 33.0 µM,71% (active)
same,growth inhibition,[4]; at 100.0 µM,98% (active)
same,growth inhibition,[5]; at 1.2 µM,-20%
same,growth inhibition,[5]; at 3.7 µM,-11%
same,growth inhibition,[5]; [17],19%
same,growth inhibition,[5]; at 11.0 µM,-3%
same,growth inhibition,[5]; at 33.0 µM,63%
same,growth inhibition,[5]; [18],54%
same,growth inhibition,[5]; at 50.0 µM,72.7% (active)
same,growth inhibition,[5]; at 100.0 µM,97% (active)
same,growth inhibition,[6]; at 1.2 µM,-27%
same,growth inhibition,[6]; at 3.7 µM,-49%
same,growth inhibition,[6]; [17],18%
same,growth inhibition,[6]; at 11.0 µM,-10%
same,growth inhibition,[6]; at 33.0 µM,76% (active)
same,growth inhibition,[6]; [18],75% (active)
same,growth inhibition,[6]; at 50.0 µM,84% (active)
same,growth inhibition,[6]; at 100.0 µM,95% (active)
same,growth inhibition,[7]; at 1.2 µM,-8%
same,growth inhibition,[7]; at 3.7 µM,0%
same,growth inhibition,[7]; at 11.0 µM,10%
same,growth inhibition,[7]; at 33.0 µM,70% (active)
same,growth inhibition,[7]; at 100.0 µM,99% (active)
same,growth inhibition,[8]; [17],18%
same,growth inhibition,[8]; [18],73% (active)
same,growth inhibition,[8]; at 50.0 µM,83.6% (active)
same,growth inhibition,[9]; at 1.2 µM,4%
same,growth inhibition,[9]; at 3.7 µM,8%
same,growth inhibition,[9]; at 11.0 µM,34%
same,growth inhibition,[9]; at 33.0 µM,58%
same,growth inhibition,[9]; at 100.0 µM,97% (active)
same,growth inhibition,[10]; [17],7%
same,growth inhibition,[10]; [18],7%
same,growth inhibition,[10]; at 50.0 µM,41.2%
same,growth inhibition,[11]; at 1.2 µM,-20%
same,growth inhibition,[11]; at 3.7 µM,-25%
same,growth inhibition,[11]; [17],13%
same,growth inhibition,[11]; at 11.0 µM,-15%
same,growth inhibition,[11]; at 33.0 µM,60%
same,growth inhibition,[11]; [18],46%
same,growth inhibition,[11]; at 50.0 µM,81.5% (active)
same,growth inhibition,[11]; at 100.0 µM,96% (active)
same,growth inhibition,[12]; at 1.2 µM,-10%
same,growth inhibition,[12]; at 3.7 µM,-13%
same,growth inhibition,[12]; at 11.0 µM,8%
same,growth inhibition,[12]; at 33.0 µM,77% (active)
same,growth inhibition,[12]; at 100.0 µM,98% (active)
same,growth inhibition,[13]; at 1.2 µM,-30%
same,growth inhibition,[13]; at 3.7 µM,-31%
same,growth inhibition,[13]; at 11.0 µM,-18%
same,growth inhibition,[13]; at 33.0 µM,67%
same,growth inhibition,[13]; at 100.0 µM,98% (active)
same,growth inhibition,[14]; at 1.2 µM,-19%
same,growth inhibition,[14]; at 3.7 µM,-31%
same,growth inhibition,[14]; at 11.0 µM,10%
same,growth inhibition,[14]; at 33.0 µM,60%
same,growth inhibition,[14]; at 100.0 µM,98% (active)
same,growth inhibition,[15]; [17],26%
same,growth inhibition,[15]; [18],75% (active)
same,growth inhibition,[15]; at 50.0 µM,79% (active)
same,growth inhibition,[16]; at 1.2 µM,-29%
same,growth inhibition,[16]; at 3.7 µM,-14%
same,growth inhibition,[16]; at 11.0 µM,30%
same,growth inhibition,[16]; at 33.0 µM,78% (active)
same,growth inhibition,[16]; at 100.0 µM,98% (active)

# From PubChem BioAssay (NCI)
